From PubChem BioAssay (NCI)
Several values for one entry are separate records, joined by “and”; a condition that tells them apart may be missing. Equal entries are not always repeated. This is part of a sample that, as a whole, favours compounds with a hit. Of some 83,000 tested, about 20% had one in any assay.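 For each line, cells grew in 96-well plates with the test compound present at a single concentration for 48 hours.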 A number with no mark means an inactive call. Activity calls are given as the source filed them. How the source made its calls: active means growth percent below 10; inactive means the rest.

system: DU-145 prostate; test: NCI-60 one-dose screen, 48 h (100 = growth as untreated, 0 = no growth, -100 = all killed); conditions: 10 µM

SMILES | growth
Cn1ncc2cc3c(Nc4ccc(Cl)cc4)cccc3nc21 | 90%
O=Nc1ccc(Nc2ccccc2)cc1 | 94.9%
CCC(C)(c1ccc(O)c(C)c1)c1ccc(O)c(C)c1 | 110%
O=C1c2ccccc2CCC1(Br)Br | 21.8%
C=C1N(C)c2ccc(Cl)cc2C1(C)C | 48.9%
O=c1[nH]cc(/C=N\Nc2ccccc2)c(=O)[nH]1 | 74.2%
Cc1cc(Cl)ccc1NC(=O)/C(Cl)=C1/Sc2ccccc2NC1=O | 121%
CN(C)CCNc1cccc2sc3ccc(O)cc3c(=O)c12 | 43.6%
N#CC(=C1C=CC(=NO)C=C1)c1ccccc1 | -66.7% (active)
CCOC(=O)[C@]1(Br)CC[C@@]1(Br)C(=O)OCC | 120%
O=C(CNS(=O)(=O)Cc1ccccc1)NNc1ccccc1 | 67.2%
COc1cccc(C(c2cc3c(cc2O)OCO3)N2CCOCC2)c1OC (stereo unspecified) | 109%
N#C/C(=C/N1C(=O)/C(=C/c2ccc([N+](=O)[O-])cc2)SC1=S)c1nc2ccccc2s1 | 104%
Nc1nc(N)c2cc(Sc3ccc4ccccc4c3)ccc2n1 | 30.5%
O=C1c2cccc3cc([N+](=O)[O-])cc(c23)C(=O)N1CCN1CCCC1 | -30.9% (active)
O=S(=O)(c1cc(Cl)ccc1O)c1cc(Cl)ccc1O | 100%
COc1cc(N)ccc1Nc1c2ccccc2nc2ccccc12 | 39.7%
O=C1C=CC(=O)N1c1ccc(N2C(=O)C=CC2=O)cc1 | 122%
CCC(=O)Oc1ccc(/C=N/NC(N)=S)nc1 | 28.4%
Cn1c2nc3ccccc3c-2nc2ccccc21 | 94.4% and 95.7%

system: K-562 leukemia; test: as above; conditions: 10 µM

SMILES | growth
Cn1ncc2cc3c(Nc4ccc(Cl)cc4)cccc3nc21 | 80.2%
O=Nc1ccc(Nc2ccccc2)cc1 | 13.4%
CCC(C)(c1ccc(O)c(C)c1)c1ccc(O)c(C)c1 | 106%
O=C1c2ccccc2CCC1(Br)Br | -13.5% (active)
C=C1N(C)c2ccc(Cl)cc2C1(C)C | 13.2%
O=c1[nH]cc(/C=N\Nc2ccccc2)c(=O)[nH]1 | 8.14% (active)
Cc1cc(Cl)ccc1NC(=O)/C(Cl)=C1/Sc2ccccc2NC1=O | 88.7%
CN(C)CCNc1cccc2sc3ccc(O)cc3c(=O)c12 | 22.7%
N#CC(=C1C=CC(=NO)C=C1)c1ccccc1 | 11.9%
CCOC(=O)[C@]1(Br)CC[C@@]1(Br)C(=O)OCC | 43.6%
O=C(CNS(=O)(=O)Cc1ccccc1)NNc1ccccc1 | 9.47% (active)
COc1cccc(C(c2cc3c(cc2O)OCO3)N2CCOCC2)c1OC (stereo unspecified) | 95.8%
N#C/C(=C/N1C(=O)/C(=C/c2ccc([N+](=O)[O-])cc2)SC1=S)c1nc2ccccc2s1 | 77.5%
Nc1nc(N)c2cc(Sc3ccc4ccccc4c3)ccc2n1 | -3.38% (active)
O=C1c2cccc3cc([N+](=O)[O-])cc(c23)C(=O)N1CCN1CCCC1 | -10.2% (active)
O=S(=O)(c1cc(Cl)ccc1O)c1cc(Cl)ccc1O | 62.1%
COc1cc(N)ccc1Nc1c2ccccc2nc2ccccc12 | 1.11% (active)
O=C1C=CC(=O)N1c1ccc(N2C(=O)C=CC2=O)cc1 | -6.5% (active)
CCC(=O)Oc1ccc(/C=N/NC(N)=S)nc1 | 47.3%
O=[N+]([O-])c1cc(S(=O)(=O)Nc2ccccc2)ccc1Cl | 83.9%
Cn1c2nc3ccccc3c-2nc2ccccc21 | 121% and 94.7%
